# This is part of a sample that, as a whole, favours compounds with a hit. Of some 83,000 tested, about 20% had one in any assay.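 Method: cells in 96-well plates; compound added at one concentration; 48 h incubation; percent growth measured; values under 10 scored active.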 A number with no mark means an inactive call. Activity calls are given as the source filed them.
# Legend:
# Assay in all cases: NCI-60 one-dose screen, 48 h (100 = growth as untreated, 0 = no growth, -100 = all killed)
# Settings in all cases: 10 µM unless noted
# NCI-H23 lung = system: NCI-H23 lung
# NCI-H226 lung = system: NCI-H226 lung
# NCI-H322M lung = system: NCI-H322M lung
# HOP-62 NSCLC = system: HOP-62 NSCLC
# NCI-H460 lung = system: NCI-H460 lung
# HOP-92 NSCLC = system: HOP-92 NSCLC
# NCI-H522 lung = system: NCI-H522 lung
# A549/ATCC NSCLC = system: A549/ATCC NSCLC
# 786-0 renal = system: 786-0 renal
# COLO 205 colon = system: COLO 205 colon
SMILES,growth (NCI-H23 lung),growth (NCI-H226 lung),growth (NCI-H322M lung),growth (HOP-62 NSCLC),growth (NCI-H460 lung),growth (HOP-92 NSCLC),growth (NCI-H522 lung),growth (A549/ATCC NSCLC),growth (786-0 renal),growth (COLO 205 colon)
O=C(C1CCC1)N1N=C(c2ccc(-n3ccc(C(F)(F)F)n3)cc2)CC1c1ccc[nH]1 (stereo not drawn),101%,107%,90.1%,108%,101%,130%,84.7%,89.3%,95.8%,
N#C/C(=C\c1ccc(Cl)cc1)n1nnc2cc(F)c(F)cc21,30%,83.8%,33.9%,59.1%,-22.2% (active),5.41% (active),3.72% (active),32.8%,14.7%,
CNC(=O)c1cc(Cn2nc(C)c(NC(=O)Nc3ccc(Cl)c(C(F)(F)F)c3)c2C)ccn1,97.8%,96.6%,94.5%,93.4%,100%,106%,71.5%,70%,100%,99.9%
N=C1C(c2nc3ccccc3s2)=C(O)CN1c1cc(Cl)cc(Cl)c1,88.6%,102%,89.1%,62.2%,67.5%,-15.8% (active),86.5%,71.4%,71.1%,
CCCCCCNC(=O)Oc1ccc(/C(=C(\C)c2ccccc2)c2ccc(OCCN3CCCCC3)cc2)cc1,68.7%,93.8%,80.5%,75.4%,41%,64.1%,71.8%,64.4%,16.3%,
COc1cc(C2=NN(C(C)=O)C(c3cc(OC)c(OC)c(OC)c3)C2)ccc1O (stereo not drawn),29.5%,38.5%,35.2%,32.8%,-6.58% (active),48.5%,-33.8% (active),21.7%,17.9%,
N#Cc1cccc(-c2ccc3c(c2)NC(=O)/C3=C\c2ccc[nH]2)c1,34.2%,41.6%,45.5%,62.7%,22.4%,56.7%,28.7%,86.5%,74.5%,
Cc1cc2c(c(C)c1Cl)C(=O)/C(=C/c1ccc(O)c(O)c1)O2,94.6%,92.9%,104%,90.5%,99.9%,90.2%,87.3%,97.8%,107%,
COC(=O)c1ccc2c(c1)[n+](=O)c(C(C)=O)c(C(F)(F)F)n2[O-],-62.2% (active),-17.1% (active),66.2%,-9.08% (active),-88.8% (active),-57% (active),-80.7% (active),28.6%,-40.5% (active),-100% (active)
CCCOC(=O)N[C@H]1CCc2c(Cl)c(OC)c(OC)c(OC)c2-c2ccc(SC)c(=O)cc21,26.8%,6.58% (active),31.8%,40.5%,1.99% (active),-2.58% (active),12.3%,22.8%,4.31% (active),0.25% (active)
COc1ccc(C/C(=C(\C)c2ccc(OCCN3CCCC3)cc2)c2ccc(OCCN3CCCC3)cc2)cc1,83.9%,84.4%,81.7%,80.3%,6.71% (active),26.4%,56.8%,69.3%,69.1%,-25.8% (active)
COc1cc(/C=C/C(=O)c2nc3cc(F)ccc3nc2C)cc(OC)c1OC,64.6%,103%,102%,106%,53.5%,48.9%,70.3%,65%,75.7%,82%
O=Cc1ccc(-c2cn3ccnc3c(-c3ccc4ncn(Cc5ccccc5)c4c3)n2)cc1,45.5%,99.5%,88.8%,76.2%,62.2%,57%,74.7%,103%,53.3%,126%
COc1ccc(/C=C(\C#N)n2nc3cccc(F)c3n2)cc1,101%,96.9%,98.6%,105%,106%,96.1%,93%,98.1%,96.6%,115%
O=C(Nc1cccc(C2=NCCN2)c1)c1ccc(-c2ccc(C(=O)Nc3cccc(C4=NCCN4)c3)cc2)cc1,73%,84%,93.8%,113%,37.8%,90.9%,60.5%,74.9%,86.2%,43.9%
C#Cc1cccc(NC(=O)Nc2cccc(NC(=O)CCl)c2)c1,-82.8% [8.25 µM] (active),-12.1% [8.25 µM] (active),88.9% [8.25 µM],36.1% [8.25 µM],-32.2% [8.25 µM] (active),-53.1% [8.25 µM] (active),-37.5% [8.25 µM] (active),56.8% [8.25 µM],-65.1% [8.25 µM] (active),-51.3% [8.25 µM] (active)
CCCCCCNC(=O)Oc1ccc(/C(=C(\C)c2ccccc2)c2ccc(OCCCN(C)C)cc2)cc1,82.8%,104%,75.2%,98.3%,39.1%,83.7%,88.9%,72.7%,71%,58.1%
ClC1=C(Br)C(Br)(Br)C(=C(Br)Br)C1(Br)Br,104%,93.6%,99%,121%,94.7%,94%,-25% (active),94.6%,109%,57.3%
COc1cc2c(=O)n(CCN)c3c4cc5c(cc4ccc3c2cc1OC)OCO5,14.2%,-66% (active),-72.1% (active),-51.2% (active),-76.5% (active),49.6%,-7.78% (active),-76.5% (active),-79.3% (active),-0.566% (active)
O=S(=O)(NCCCNc1nccc(-c2c(-c3cccc(F)c3)nc3sccn23)n1)c1cccc(F)c1,38.8%,23.2%,79.9%,61.3%,58.3%,74.8%,21.9%,49.3%,66.3%,23.4%
CC1=C(C(=O)/C=C/c2ccc(N(C)C)cc2)C(c2ccccc2)NC(=S)N1 (stereo not drawn),93.3%,93.8%,103%,106%,108%,96.6%,91%,106%,101%,119%
COc1cccc(-c2nc3occn3c2-c2ccnc(NCCNS(=O)(=O)c3cccc4ccccc34)n2)c1,103%,99.6%,104%,103%,101%,122%,102%,105%,97.8%,96%
COc1cc2c3c(c4c5ccccc5[nH]c4c2c(OC)c1OC)C(=O)N(CCN1CCOCC1)C3=O,63%,69.8%,68.2%,59.9%,18.6%,75.4%,35.4%,45.1%,56.2%,56.4%
O=C(O)c1ccc2c(c1)C(=O)N(Cc1ccccc1)C2=O,98.5%,92.7%,96%,95.8%,102%,86.2%,91.4%,101%,95.5%,107%
COc1cc(/C=C\c2cc(OC)c(OC)c(OC)c2)cc(NC(=O)/C=C/c2cc(OC)c(OC)c(OC)c2)c1OC,27.8%,66.6%,66.8%,63.7%,55.7%,45%,23.3%,60.8%,51.6%,38.2%
Fc1ccc(-c2cn3c(nc4ccccc43)c(-c3ccccc3)n2)cc1,88.5%,97.5%,109%,107%,98.2%,68.7%,64.7%,91.4%,83%,116%
